Experimental data reported in PubChem BioAssay AID1159580 (chemical genetic matrix, 2015).
Hit rate of the full screen: of about 5,500 compounds, about 2,000 (36%) were called active. About 18% were inconclusive and are not listed. No stated cut-off is given here; in the data, active means normalized growth mostly below about 0.91 (no sharp cut-off); inconclusive means no clear call, values can overlap the other calls; inactive means mostly above about 0.92. Some of the results follow.

Assay: chemical genetic growth profiling, strain panel (AID 1159580);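 further: tested at 20 µM; growth read once vehicle control cultures reached saturation at 30 °C; 1 = growth at the plate median or of vehicle wells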
Settings: growth OD
[1] = S. cerevisiae deletion strains, locus YAL013W, strain DEP1, stronger effect = lower value
[2] = S. cerevisiae deletion strains, locus YGR078C, strain PAC10, stronger effect = lower value
[3] = S. cerevisiae deletion strains, locus YJR075W, strain HOC1, stronger effect = lower value
[4] = S. cerevisiae deletion strains, locus YMR307W, strain GAS1, stronger effect = lower value
[5] = S. cerevisiae deletion strains, locus YNL153C, strain GIM3, stronger effect = lower value

Measured: normalized growth

CCC(C)C(OC(C)=O)C(=O)OC1C(O)C2C3(C)C=CC(=O)C(C)(C)C3CC(OC(=O)C(O)C(C)C)C2(C)C23OC2CC(c2ccoc2)C13C (centres undefined)
inactive: [1] 1.01 | S. cerevisiae deletion strains, locus YBR021W, strain FUR4, stronger effect = lower value 0.996 | S. cerevisiae deletion strains, locus YBR229C, strain ROT2, stronger effect = lower value 0.989 | S. cerevisiae deletion strains, locus YCL029C, strain bik1, stronger effect = lower value 0.978 | S. cerevisiae deletion strains, locus YDL035C, strain GPR1, stronger effect = lower value 0.976 | S. cerevisiae deletion strains, locus YDL074C, strain BRE1, stronger effect = lower value 1.02 | S. cerevisiae deletion strains, locus YDL101C, strain DUN1, stronger effect = lower value 1 | S. cerevisiae deletion strains, locus YDL134C, strain PPH21, stronger effect = lower value 1 | S. cerevisiae deletion strains, locus YDL185W, strain tfp1, stronger effect = lower value 0.988 | S. cerevisiae deletion strains, locus YDL192W, strain arf1, stronger effect = lower value 0.989 | S. cerevisiae deletion strains, locus YDR101C, strain arx1, stronger effect = lower value 0.991 | S. cerevisiae deletion strains, locus YDR150W, strain NUM1, stronger effect = lower value 1.01 | S. cerevisiae deletion strains, locus YDR162C, strain NBP2, stronger effect = lower value 1.02 | S. cerevisiae deletion strains, locus YDR318W, strain mcm21, stronger effect = lower value 0.966 | S. cerevisiae deletion strains, locus YDR388W, stronger effect = lower value 0.988 | S. cerevisiae deletion strains, locus YDR502C, strain sam2, stronger effect = lower value 1.02 | S. cerevisiae deletion strains, locus YEL061C, strain CIN8, stronger effect = lower value 1 | S. cerevisiae deletion strains, locus YER110C, stronger effect = lower value 0.992 | S. cerevisiae deletion strains, locus YER155C, strain BEM2, stronger effect = lower value 1 | S. cerevisiae deletion strains, locus YER167W, strain BCK2, stronger effect = lower value 0.982 | S. cerevisiae deletion strains, locus YGL078C, strain dbp3, stronger effect = lower value 1 | S. cerevisiae deletion strains, locus YGL086W, strain mad1, stronger effect = lower value 0.978 | S. cerevisiae deletion strains, locus YGL248W, strain PDE1, stronger effect = lower value 0.999 | [2] 1.04 | S. cerevisiae deletion strains, locus YGR135W, strain pre9, stronger effect = lower value 1.02 | S. cerevisiae deletion strains, locus YGR229C, strain SMI1, stronger effect = lower value 1.02 | S. cerevisiae deletion strains, locus YGR252W, strain gcn5, stronger effect = lower value 0.946 | S. cerevisiae deletion strains, locus YHR030C, strain SLT2, stronger effect = lower value 0.994 | S. cerevisiae deletion strains, locus YHR079C, strain IRE1 (second series), stronger effect = lower value 1 | S. cerevisiae deletion strains, locus YHR094C, strain hxt1, stronger effect = lower value 0.988 | S. cerevisiae deletion strains, locus YHR129C, strain ARP1, stronger effect = lower value 1 | S. cerevisiae deletion strains, locus YHR200W, strain rpn10, stronger effect = lower value 0.987 | S. cerevisiae deletion strains, locus YIL066C, strain RNR3, stronger effect = lower value 0.994 | S. cerevisiae deletion strains, locus YIL073C, strain SPO22, stronger effect = lower value 0.902 | S. cerevisiae deletion strains, locus YIL125W, strain kgd1, stronger effect = lower value 0.986 | S. cerevisiae deletion strains, locus YIR030C, strain dcg1, stronger effect = lower value 0.988 | S. cerevisiae deletion strains, locus YJL095W, strain BCK1, stronger effect = lower value 1.05 | S. cerevisiae deletion strains, locus YJL134W, strain LCB3, stronger effect = lower value 0.997 | S. cerevisiae deletion strains, locus YJL168C, strain set2, stronger effect = lower value 0.992 | S. cerevisiae deletion strains, locus YJL187C, strain SWE1 (second series), stronger effect = lower value 1.01 | S. cerevisiae deletion strains, locus YJR043C, strain POL32, stronger effect = lower value 0.969 | [3] 1.01 | S. cerevisiae deletion strains, locus YKL009W, strain mrt4, stronger effect = lower value 1.08 | S. cerevisiae deletion strains, locus YKL068W, stronger effect = lower value 1 | S. cerevisiae deletion strains, locus YKL085W, strain MDH1 (second series), stronger effect = lower value 1.04 | S. cerevisiae deletion strains, locus YKL085W, strain MDH1, stronger effect = lower value 1.04 | S. cerevisiae deletion strains, locus YKL190W, strain CNB1, stronger effect = lower value 0.998 | S. cerevisiae deletion strains, locus YKR001C, strain vps1, stronger effect = lower value 0.991 | S. cerevisiae deletion strains, locus YLR039C, strain RIC1, stronger effect = lower value 0.962 | S. cerevisiae deletion strains, locus YLR058C, strain SHM2, stronger effect = lower value 0.995 | S. cerevisiae deletion strains, locus YLR102C, strain apc9, stronger effect = lower value 0.982 | S. cerevisiae deletion strains, locus YLR262C, strain YPT6, stronger effect = lower value 0.973 | S. cerevisiae deletion strains, locus YLR268W, strain sec22, stronger effect = lower value 1.02 | S. cerevisiae deletion strains, locus YLR330W, strain CHS5, stronger effect = lower value 0.996 | S. cerevisiae deletion strains, locus YLR342W, strain FKS1 (second series), stronger effect = lower value 0.987 | S. cerevisiae deletion strains, locus YLR371W, strain rom2, stronger effect = lower value 0.985 | S. cerevisiae deletion strains, locus YLR418C, strain cdc73, stronger effect = lower value 1 | S. cerevisiae deletion strains, locus YML016C, strain PPZ1, stronger effect = lower value 1 | S. cerevisiae deletion strains, locus YML032C, strain rad52, stronger effect = lower value 0.97 | S. cerevisiae deletion strains, locus YML124C, strain tub3, stronger effect = lower value 0.993 | S. cerevisiae deletion strains, locus YMR078C, strain ctf18, stronger effect = lower value 0.977 | S. cerevisiae deletion strains, locus YMR223W, strain ubp8, stronger effect = lower value 0.983 | S. cerevisiae deletion strains, locus YMR263W, strain SAP30, stronger effect = lower value 1.04 | [4] 0.912 | S. cerevisiae deletion strains, locus YNL067W, strain RPL9B, stronger effect = lower value 1.03 | S. cerevisiae deletion strains, locus YNL128W, strain TEP1, stronger effect = lower value 1.01 | [5] 1.05 | S. cerevisiae deletion strains, locus YNL233W, strain BNI4, stronger effect = lower value 1.03 | S. cerevisiae deletion strains, locus YNL250W, strain rad50, stronger effect = lower value 0.992 | S. cerevisiae deletion strains, locus YNL271C, strain bni1, stronger effect = lower value 0.993 | S. cerevisiae deletion strains, locus YNL298W, strain CLA4, stronger effect = lower value 0.99 | S. cerevisiae deletion strains, locus YNL307C, strain MCK1, stronger effect = lower value 0.979 | S. cerevisiae deletion strains, locus YNL322C, strain KRE1, stronger effect = lower value 0.999 | S. cerevisiae deletion strains, locus YNR052C, strain pop2, stronger effect = lower value 0.988 | S. cerevisiae deletion strains, locus YOL006C, strain TOP1, stronger effect = lower value 0.949 | S. cerevisiae deletion strains, locus YOL012C, strain htz1 2.38 | S. cerevisiae deletion strains, locus YOL147C, strain pex11, stronger effect = lower value 0.999 | S. cerevisiae deletion strains, locus YOR061W, strain CKA2, stronger effect = lower value 1 | S. cerevisiae deletion strains, locus YOR069W, strain VPS5, stronger effect = lower value 0.978 | S. cerevisiae deletion strains, locus YOR136W, strain idh2, stronger effect = lower value 0.979 | S. cerevisiae deletion strains, locus YOR144C, strain elg1, stronger effect = lower value 1 | S. cerevisiae deletion strains, locus YOR184W, strain ser1, stronger effect = lower value 0.946 | S. cerevisiae deletion strains, locus YOR316C, strain cot1, stronger effect = lower value 0.996 | S. cerevisiae deletion strains, locus YPL055C, strain LGE1, stronger effect = lower value 1.05 | S. cerevisiae deletion strains, locus YPL241C, strain CIN2, stronger effect = lower value 1 | S. cerevisiae deletion strains, locus YPR119W, strain clb2, stronger effect = lower value 0.993 | S. cerevisiae deletion strains, locus YPR141C, strain kar3, stronger effect = lower value 0.99 | S. cerevisiae deletion strains, locus YPR163C, strain tif3, stronger effect = lower value 0.986 | S. cerevisiae deletion strains, locus YPR167C, strain met16, stronger effect = lower value 0.99 | S. cerevisiae deletion strains, strain wtn01, stronger effect = lower value 1 | S. cerevisiae strains, strain wild type, stronger effect = lower value 0.985

C=Cc1c2[nH]c(c1C)Cc1[nH]c(c(C)c1C=C)C=C1N=C(C=c3[nH]c(c(C)c3CCC(=O)O)=C2)C(CCC(=O)O)=C1C
inactive: [1] 0.99 | S. cerevisiae deletion strains, locus YAL040C, strain CLN3, stronger effect = lower value 0.989 | S. cerevisiae deletion strains, locus YCL061C, strain MRC1 (second series), stronger effect = lower value 1.01 | S. cerevisiae deletion strains, locus YDR363W, strain ESC2, stronger effect = lower value 1.05 | S. cerevisiae deletion strains, locus YER002W, strain NOP16, stronger effect = lower value 0.987 | [2] 1.01 | [3] 1.01 | [4] 1.01 | [5] 0.799 | S. cerevisiae deletion strains, locus YNL175C, strain NOP13, stronger effect = lower value 0.993 | S. cerevisiae deletion strains, locus YNL197C, strain WHI3, stronger effect = lower value 0.972 | S. cerevisiae deletion strains, locus YNL224C, strain SQS1, stronger effect = lower value 1.01 | S. cerevisiae deletion strains, locus YOR083W, strain WHI5 (second series), stronger effect = lower value 1.01
